Results reported in PubChem BioAssay AID1053173 (Broad Institute, 2014).
About 390 (26%) of roughly 1,500 compounds were called active. The rule behind the calls is not given here. These entries were drawn from the full list. Measured potencies and affinities stand elsewhere.

These compounds were tested against Histone-lysine N-methyltransferase NSD2 (Homo sapiens) (UniProt O96028) (assay: NSD2 methyltransferase inhibitors, dose response, biochemical, AlphaScreen, cherry-picked samples (AID 1053173)). Details: NSD2 H4 peptide methylation, 120 min; series mostly up to 10 µM.
Histone-lysine N-methyltransferase NSD2 (Homo sapiens), sequence (O96028 whole entry, looked up): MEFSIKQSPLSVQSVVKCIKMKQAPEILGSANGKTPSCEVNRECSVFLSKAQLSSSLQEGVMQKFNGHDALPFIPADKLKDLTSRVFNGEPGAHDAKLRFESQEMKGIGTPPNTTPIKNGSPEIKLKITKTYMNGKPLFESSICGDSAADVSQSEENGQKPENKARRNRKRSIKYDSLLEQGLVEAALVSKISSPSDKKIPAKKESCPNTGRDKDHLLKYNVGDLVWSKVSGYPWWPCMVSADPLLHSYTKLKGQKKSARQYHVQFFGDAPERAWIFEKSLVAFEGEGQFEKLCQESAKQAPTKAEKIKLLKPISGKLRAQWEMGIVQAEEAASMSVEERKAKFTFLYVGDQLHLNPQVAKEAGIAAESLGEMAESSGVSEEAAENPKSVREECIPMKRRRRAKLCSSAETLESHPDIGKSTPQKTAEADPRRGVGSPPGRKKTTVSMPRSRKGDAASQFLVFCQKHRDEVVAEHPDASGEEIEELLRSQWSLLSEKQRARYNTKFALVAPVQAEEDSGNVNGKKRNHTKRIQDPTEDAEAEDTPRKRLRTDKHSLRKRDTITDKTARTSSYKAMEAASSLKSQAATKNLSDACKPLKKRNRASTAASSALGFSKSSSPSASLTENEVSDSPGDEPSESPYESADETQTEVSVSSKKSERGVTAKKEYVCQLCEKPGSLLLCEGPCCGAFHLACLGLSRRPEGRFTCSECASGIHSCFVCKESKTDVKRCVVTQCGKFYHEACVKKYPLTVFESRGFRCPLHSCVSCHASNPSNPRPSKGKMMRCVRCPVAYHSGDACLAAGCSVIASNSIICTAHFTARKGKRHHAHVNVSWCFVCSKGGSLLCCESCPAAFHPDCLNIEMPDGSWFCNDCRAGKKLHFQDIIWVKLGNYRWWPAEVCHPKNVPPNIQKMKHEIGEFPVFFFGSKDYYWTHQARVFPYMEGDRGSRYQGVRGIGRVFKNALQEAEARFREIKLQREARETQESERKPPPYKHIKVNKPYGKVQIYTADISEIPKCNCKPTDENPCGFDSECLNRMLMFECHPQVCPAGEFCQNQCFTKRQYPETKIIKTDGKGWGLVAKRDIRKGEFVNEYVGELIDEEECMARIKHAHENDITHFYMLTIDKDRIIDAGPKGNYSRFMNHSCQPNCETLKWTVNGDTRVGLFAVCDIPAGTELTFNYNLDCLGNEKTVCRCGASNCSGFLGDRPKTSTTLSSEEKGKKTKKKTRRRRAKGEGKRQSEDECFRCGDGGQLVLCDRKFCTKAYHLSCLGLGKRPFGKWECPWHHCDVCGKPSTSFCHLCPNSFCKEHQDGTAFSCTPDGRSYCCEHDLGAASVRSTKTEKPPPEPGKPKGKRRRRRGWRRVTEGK
For `O=C(O)c1cc(N/N=C/c2ccc3c(c2)OCO3)ccc1Cl`, the outcome was “inactive”. In the case of `O=c1cc(C=NNc2ccccc2)[nH]c(=O)[nH]1`, the outcome is reported as “inactive”. For `Cc1noc(C)c1S(=O)(=O)N1CCN(S(=O)(=O)c2ccccc2C#N)CC1`, the outcome was “inactive”. In the case of `CCCC(CCC(=O)Nc1cccc([N+](=O)[O-])c1)C(=O)O` (centres undefined), the outcome is reported as “inactive”. With `COc1cc(C(=O)Oc2cccc(/C=N/NC(=O)c3cccnc3)c2)cc(OC)c1OC` the outcome was “inactive”. With `CNC(=S)NC(CC(=O)OC)c1ccc2c(c1)OCO2` (centres undefined) the outcome was “inactive”. `CC[n+]1c(/C=C/Nc2ccccc2)oc2ccccc21` was tested, and the outcome was “inactive”. With `Cc1cc(Cl)c(OCCN2C(=O)NC(C)(C)C2=O)c(Br)c1` the outcome was “inactive”. For `COc1ccc(/C=C/C(=O)OCC(=O)NCC2CCCO2)cc1` (centres undefined), the outcome was “inactive”. `COc1ccccc1CN(Cc1cc2cc3c(cc2[nH]c1=O)OCCO3)Cc1nnnn1Cc1ccco1` was tested, and the outcome was “inactive”. `CCOC(=O)CN(C(=O)COc1nc(-c2ccccc2)cc(C)c1C#N)c1ccccc1` was tested, and the outcome was “inactive”. `COc1ccc(C(=O)Nc2ccc3[nH]ccc3c2)cc1OC` was tested, and the outcome was “inactive”. For `COc1ccc(C(=O)Cc2nnc(C)s2)cc1`, the outcome was “inactive”. With `COc1cc(N)c(C(=O)c2nccc3cc(OC)c(OC)cc23)cc1OC` the outcome was “inactive”. For `C/C(=N/NC(=O)CCc1ccccc1)c1ccco1`, the outcome was “inactive”. With `Cc1ccccc1NC(=O)CN1CCC(C(=O)c2ccc3c(c2)OCCO3)CC1` the outcome was “inactive”. With `COc1ccc(C2=NNC(c3cccs3)=Nc3ccc(OC)cc32)cc1` the outcome was “inactive”. In the case of `COc1ccc(-n2nnnc2-c2cnc(N3CCCC3)nc2C(F)(F)F)cc1`, the outcome is reported as “inactive”. For `Cc1cc(C)n(-c2ncccc2[N+](=O)[O-])n1`, the outcome was “inactive”. `O=[N+]([O-])c1cc2ncccc2c2ncccc12` was tested, and the outcome was “inactive”. In the case of `COc1ccc(/C=C(\C#N)C(=O)N2COCC2(C)C)cc1`, the outcome is reported as “inactive”. `COc1ccc(NC(=O)CN(C)S(=O)(=O)c2ccc(C)cc2)c([N+](=O)[O-])c1` was tested, and the outcome was “inactive”. In the case of `C=CCc1cccc2cc(C(=O)Nc3ccc(NC(C)=O)cc3)c(=O)oc12`, the outcome is reported as “inactive”. For `COC(=O)c1cc(NC(=O)Nc2cc(OC)ccc2OC)cc(C(=O)OC)c1`, the outcome was “inactive”. `N=C1/C(=C\c2ccc(Br)o2)C(=O)N=C2SC(CC(=O)N3CCCCC3)=NN12` was tested, and the outcome was “inactive”. In the case of `COc1ccc(/C=C2\N=C(C(C)(C)C)OC2=O)c(OC)c1`, the outcome is reported as “inactive”. With `O=C(c1ccccc1F)N(Cc1cccs1)C1CCS(=O)(=O)C1` (centres undefined) the outcome was “inactive”. With `Cc1ccc(C(=O)Nc2ccc(Cl)cc2C(F)(F)F)c(Cl)c1` the outcome was “inactive”. In the case of `CCC1=[N+]([O-])C(C)(/C(C)=N\O)N(O)C1(C)C` (centres undefined), the outcome is reported as “inactive”. For `COc1cc(NC(=O)c2[nH]c(C)c(C(C)=O)c2C)cc(OC)c1OC`, the outcome was “inactive”. With `COc1ccc(C2SCCN2S(=O)(=O)c2ccccc2)cc1` (centres undefined) the outcome was “inactive”. `COc1ccc(NC(=O)C2Cc3c(-c4ccc(Cl)cc4)ccnc3O2)cc1` (centres undefined) was tested, and the outcome was “inactive”. For `O=C(O)CC1S/C(=N/N=C/c2ccc(-c3ccccc3[N+](=O)[O-])o2)NC1=O` (centres undefined), the outcome was “inactive”. In the case of `CCN1C(=O)/C(=C\c2ccc(-c3ccc([N+](=O)[O-])cc3OC)o2)SC1=Nc1cccc(C(=O)O)c1`, the outcome is reported as “inactive”. In the case of `Nc1ccc2c(c1)OCCOCCOCCOCCOCCO2`, the outcome is reported as “inactive”. In the case of `CCCOc1ccc(C(C)=O)cc1CC(C(N)=O)C(N)=O`, the outcome is reported as “inactive”. In the case of `COc1ccc2c(c1)Cc1sc(NC(=O)c3ccccc3)nc1-2`, the outcome is reported as “inactive”. `NC(=O)c1nsc(C(=O)N(c2ccccc2)C(C(=O)NCC2CCCO2)c2ccc3ncccc3c2)c1N` (centres undefined) was tested, and the outcome was “inactive”. With `CCOC(=O)C1CCCN(C(=O)c2ccc(S(=O)(=O)Nc3ccccc3OC)cc2)C1` (centres undefined) the outcome was “inactive”. With `O=C(NCCc1ccccn1)C1CCCN1S(=O)(=O)c1ccc(Cl)cc1` (centres undefined) the outcome was “inactive”. With `O=C(Nc1ccc(S(=O)(=O)Nc2ncccn2)cc1)C1CC(=O)N(c2ccc(Cl)cc2)C1` (centres undefined) the outcome was “inactive”. `Cn1c(SCC(=O)Nc2ccc3c(c2)OCCO3)nnc1-c1ccncc1` was tested, and the outcome was “inactive”. In the case of `CCOC(=O)c1cccc(P(C)(C)=O)c1`, the outcome is reported as “inactive”. In the case of `COc1ccccc1NC(=O)c1ccc(NC(=O)C2COc3ccccc3O2)cc1` (centres undefined), the outcome is reported as “inactive”. With `C=CC[n+]1c(-c2ccc(Cl)cc2Cl)csc1Nc1c(C)n(C)n(-c2ccccc2)c1=O` the outcome was “inactive”. For `CCN(C(=S)Nc1cccnc1)c1cccc2ccccc12`, the outcome was “inactive”. `S=C(Nc1cccnc1)Nc1cccc2cnccc12` was tested, and the outcome was “inactive”. For `O=c1c2ccccc2nnn1CSc1nc2ccccc2c(=O)n1CCCO`, the outcome was “inactive”. In the case of `O=C(NC(=S)Nc1ccccc1N1CCCC1)c1ccco1`, the outcome is reported as “inactive”. With `Cc1cc2c(OCC(O)CNC3CCCCC3)cccc2[nH]1` (centres undefined) the outcome was “inactive”. In the case of `CC1=CS(=O)(=O)CC1Sc1ncn[nH]1` (centres undefined), the outcome is reported as “inactive”. `COc1cccc(CNc2cccc3cccnc23)c1O` was tested, and the outcome was “inactive”. `Oc1ccc(CNc2ccccc2O)cc1` was tested, and the outcome was “inactive”. `Cc1ccccc1N(C(=O)c1snc(C(N)=O)c1N)C(C)C(=O)NC1CCCCC1` (centres undefined) was tested, and the outcome was “inactive”. For `CC(=O)Nc1ccc(NCc2ccc(C)s2)cc1`, the outcome was “inactive”. For `CCOc1c(O)ccc(/C=C2\SC(=S)NC2=O)c1[N+](=O)[O-]`, the outcome was “inactive”. `Cc1ccc(Cl)c(OCC(=O)Nc2cc(S(=O)(=O)N3CCOCC3)ccc2N2CCCC2)c1` was tested, and the outcome was “inactive”. For `COc1ccc(CN(C(=O)CN2C(=O)NC3(CCC(C)CC3)C2=O)C(C)Cc2cccs2)cc1` (centres undefined), the outcome was “inactive”. In the case of `c1ccc(-c2nc(N3CCOCC3)c3ccccc3n2)nc1`, the outcome is reported as “inactive”. For `CCc1nnc(NC(=O)COc2ccc3c(c2)OCO3)s1`, the outcome was “inactive”. In the case of `CN1CCCCc2c1nc1ccccc1c2N` (tested in a mixture with another compound), the outcome is reported as “inactive”. With `COc1cc(/C=C/C(=O)OCC(=O)NNC(=O)c2cc(Cl)ccc2OC)ccc1O` the outcome was “inactive”. In the case of `Cc1cc(OCC(=O)Nc2ccccc2N2CCCCC2)ccc1C(C)C`, the outcome is reported as “inactive”. For `COc1ccccc1/C=N/Nc1cc(C)nc(N2CCOCC2)n1`, the outcome was “inactive”. With `FC(F)(F)c1ccc(N/N=C/c2cccnc2)nc1` the outcome was “inactive”. In the case of `N#Cc1cc(-c2ccccc2)cnc1Sc1ccc(Cl)cc1`, the outcome is reported as “inactive”. `CN1CC2(Cc3c1ccc1ccccc31)C(=O)OC(C)(C)OC2=O` was tested, and the outcome was “inactive”. With `CC1=NOC(=O)/C1=C\c1ccc(-c2ccc(Cl)c(C(=O)O)c2)o1` the outcome was “inactive”. For `Cc1cc(=O)cc(C)n1-c1ccc(O)cc1`, the outcome was “inactive”. `CSc1ncccc1C(=O)OCC(=O)N1CC2(C)CC1CC(C)(C)C2` (centres undefined) was tested, and the outcome was “inactive”. `Cn1c(=O)cc(SCC(=O)N2CCOCC2)c2ccc(Cl)cc21` was tested, and the outcome was “inactive”. In the case of `O=S(=O)(Nc1nc(-c2ccco2)c(-c2ccco2)s1)c1ccc(F)cc1F`, the outcome is reported as “inactive”. `O=C(COC(=O)c1cc(S(=O)(=O)N2CCOCC2)ccc1F)c1ccc[nH]1` was tested, and the outcome was “inactive”. `CCN(CC)C(=O)c1cc([N+](=O)[O-])cc2c1-c1ccc([N+](=O)[O-])cc1C2=C(C#N)C#N` was tested, and the outcome was “inactive”. In the case of `CC(=O)c1cc(-c2ccccc2)n(CC(=O)NC2CCCCC2)c1C`, the outcome is reported as “inactive”. In the case of `COc1ccc(-c2c3c(nc4sc(C(=O)Nc5cc(C)on5)c(N)c24)CCC3)cc1`, the outcome is reported as “inactive”. `N=C1SCC(=O)N1c1ncc(Cc2cccc(Cl)c2)s1` was tested, and the outcome was “inactive”. With `Cc1cccc(OCCC(=O)Nc2ccccc2C(N)=O)c1` the outcome was “inactive”. `Cc1c(C)n(Cc2ccccc2)c2ccc(C(=O)OCCCN(C)C)cc12` was tested, and the outcome was “inactive”. For `CCOC(=O)c1c(C)[nH]c(C)c1C(=O)COC(=O)[C@@H]1CCCN1S(=O)(=O)c1ccc(Cl)cc1`, the outcome was “inactive”. With `CCOC(=O)c1cc(-c2ccc(F)cc2)nc2c1c(=O)[nH]c(=O)n2Cc1ccccc1` the outcome was “inactive”. In the case of `CCn1cnc2c1c(=O)n(CC(=O)O)c(=O)n2Cc1ccccc1`, the outcome is reported as “inactive”. In the case of `COC(=O)c1c(SCC(=O)Nc2ccc(C)c(C)c2)nc(=O)[nH]c1C`, the outcome is reported as “inactive”. With `Cc1cc(=O)n(Cc2ccccc2)c(O)c1C#N` the outcome was “inactive”. In the case of `COc1ccc(S(=O)(=O)N(C)CC(=O)NCCN2CCOCC2)cc1Cl`, the outcome is reported as “inactive”. With `c1ccc(CCN2CN=C(Nc3nc4ccccc4s3)NC2)cc1` the outcome was “inactive”. For `O=C1CC2(CCCCC2)CC(=O)N1CCc1ccccc1`, the outcome was “inactive”. `Nc1ccc(N=Nc2ccccc2O)c(N)c1` was tested, and the outcome was “inactive”. `O=C(OCc1ccc(Cl)c(Cl)c1)c1cccnc1Cl` was tested, and the outcome was “inactive”. With `CCN1CCN(CCCNC(=O)c2ccc3c(c2)NC(=O)/C(=C\c2cccc(C)c2)S3)CC1` the outcome was “inactive”. `O=C(CN1CCOCC1)Nc1ccc(Oc2ccccc2)cc1` was tested, and the outcome was “inactive”. `O=C(O)C=C1C2CC3CC(C2)CC1C3` was tested, and the outcome was “inactive”. `COC(=O)CC1=NN(c2ccc(OC)cc2)C(=O)/C1=C\c1ccc(Cl)cc1` was tested, and the outcome was “inactive”. In the case of `Nc1nonc1C(=O)N/N=C/c1cc2c(cc1[N+](=O)[O-])OCO2`, the outcome is reported as “inactive”. `CC(C)(C)C(=O)NC1CC2CCCC(C1)N2C(=O)Nc1ccc(Cl)cc1` (centres undefined) was tested, and the outcome was “inactive”. With `COc1ccc2c(C#N)c3ccccn3c2c1` the outcome was “inactive”. `COc1ccc(-c2cn[nH]c2N)cc1` was tested, and the outcome was “inactive”. For `CN(C)CCCN1C(=O)c2cccc3c([N+](=O)[O-])ccc(c23)C1=O`, the outcome was “inactive”. In the case of `COc1ccc(NS(=O)(=O)c2cccc(C(=O)N3CCCCCC3)c2)cc1`, the outcome is reported as “inactive”. With `O=C1CC(=O)Nc2cc(S(=O)(=O)Nc3ccc(Cl)c(C(F)(F)F)c3)ccc2N1` the outcome was “inactive”. `CC(=O)NC1=NN(C(C)=O)C(C)(c2cccc([N+](=O)[O-])c2)S1` (centres undefined) was tested, and the outcome was “inactive”. For `CCOC(=O)C1(C)CCCN1C(=O)c1cccc(F)c1` (centres undefined), the outcome was “inactive”. For `CC1(CC(=O)N/N=C/c2cc([N+](=O)[O-])c(O)cc2O)OCCO1`, the outcome was “inactive”. For `Cc1cc(NC(=O)COC(=O)c2cccc(S(=O)(=O)N3CCOCC3)c2)no1`, the outcome was “inactive”. With `O=C(CNc1ccc(F)cc1)N/N=C/c1c(O)ccc2ccccc12` the outcome was “inactive”. With `O=C(CSc1nc(-c2ccccc2)c(-c2ccccc2)o1)Nc1nnc(-c2ccccc2)s1` the outcome was “inactive”. For `C/C(=N\NC(=O)CSc1nc2ccccc2o1)c1ccc(O)cc1`, the outcome was “inactive”. With `C=CCn1c(-c2ccc(OC)cc2)nc2nc3ccccc3nc21` the outcome was “inactive”. For `O=c1[nH]c(CN2CCOCC2)nc2cc(Cl)ccc12`, the outcome was “inactive”.
